The values below come from PubChem BioAssay (NCI).

Test systems include NCI-H23 lung; NCI-H226 lung; NCI-H322M lung; HOP-62 NSCLC; NCI-H460 lung; NCI-H522 lung; A549/ATCC NSCLC; 786-0 renal; COLO 205 colon.
Holding throughout (test): NCI-60 one-dose screen, 48 h (100 = growth as untreated, 0 = no growth, -100 = all killed)
Conditions in all cases: 10 µM unless noted

Compounds without any hit were thinned out: in the full panel of roughly 83,000, 20% have a hit.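 Negative percent growth values reflect cell death: -40 means 40% of the cells present at the start died, and -100 means all died.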 Values without a mark were called inactive. The source made the active and inactive calls. How the source made its calls: active means growth percent below 10; inactive means the rest.

For the molecule `CN1C(=O)C(C(=O)/C=C/c2ccccc2C(=O)O)C(=O)N(C)C1=O`, the growth in the test with NCI-H23 lung is 95.1%; in the test on NCI-H226 lung it was 99.5%; in the test with NCI-H322M lung, 99.1%; in the test on HOP-62 NSCLC, 91.3%; in the test on NCI-H460 lung, 104%; with NCI-H522 lung, 90.5%. The growth is 97.4% in the test on A549/ATCC NSCLC, 94.7% in the test on 786-0 renal and 114% with COLO 205 colon.
Turning to `Cc1c(C(=O)Nc2ccccc2F)sc2c(=O)[nH]cnc12`, the growth in the test on NCI-H23 lung was 94%; with NCI-H226 lung, 102%; in the test on NCI-H322M lung, 94.1%; in the test with HOP-62 NSCLC, 96.1%; in the test with NCI-H460 lung it was 51.6%; in the test on NCI-H522 lung, 66.6%. The growth was 88.3% in the test with A549/ATCC NSCLC, 98.4% in the test on 786-0 renal and 97.8% in the test with COLO 205 colon.
For `CCN(CC)CC(=O)Nc1c(C)ccc(N)c1C`, the growth in the test on NCI-H23 lung was 101%; in the test with NCI-H226 lung, 98.4%; in the test with NCI-H322M lung, 90.2%; in the test on HOP-62 NSCLC, 94.2%; with NCI-H460 lung, 108%; with NCI-H522 lung, 74.4%. The growth in the test on A549/ATCC NSCLC is 100%; in the test with 786-0 renal, 93.4%; in the test with COLO 205 colon, 97.6%.
Regarding `O=C1C(Cl)=C(Nc2cccc3ccccc23)C(=O)c2ccccc21`, the growth in the test with NCI-H23 lung was 73.6%; with NCI-H226 lung it was 87.8%; in the test on NCI-H322M lung, 83.1%; with HOP-62 NSCLC, 84.9%; with NCI-H460 lung, 90.7%; in the test with NCI-H522 lung, 44.7%. Also, the results for the growth in the test with A549/ATCC NSCLC, in the test on 786-0 renal and in the test on COLO 205 colon were 87.9%, 90% and 88.9%, respectively.
For `CCCCCCCCCCCCCCCC1=NC(C)(C)CN1C(C)C`, the growth was 0.554% (active) with NCI-H23 lung; -5.35% (active) with NCI-H226 lung; 34.6% in the test with NCI-H322M lung; -77.4% (active) in the test on HOP-62 NSCLC; -53.7% (active) with NCI-H460 lung; -68.1% (active) in the test with NCI-H522 lung. In addition, the growth is -57.2% (active) in the test with A549/ATCC NSCLC and -64.6% (active) in the test with COLO 205 colon.
Take `CCOC(=O)c1cc(N)nc2ccccc12`: the growth in the test with NCI-H23 lung is 99.2%; in the test on NCI-H226 lung, 102%; in the test with NCI-H322M lung, 156%; in the test with HOP-62 NSCLC, 94.7%; in the test on NCI-H460 lung it was 96.3%; in the test with NCI-H522 lung it was 101%. Besides, the growth was 122% in the test on A549/ATCC NSCLC, 102% in the test with 786-0 renal and 112% with COLO 205 colon.
On to `COc1ccc(/C(C)=N/NC(=O)c2ccc(S(C)(=O)=O)cc2)cc1OC`, for which the growth was 104% in the test on NCI-H23 lung; 95.5% in the test with NCI-H226 lung; 96.5% with NCI-H322M lung; 85.5% in the test on HOP-62 NSCLC; 108% in the test with NCI-H460 lung; 104% with NCI-H522 lung. The growth in the test on A549/ATCC NSCLC is 96.5%; in the test on 786-0 renal, 94.2%; with COLO 205 colon it was 95.3%.
As to `CN(C)c1nc(-c2cccs2)n2nc(-c3ccc(Cl)cc3)cc2n1`, the growth with NCI-H23 lung was 61.9%; in the test on NCI-H226 lung, -25.5% (active); in the test on NCI-H322M lung, 11.8%; in the test on HOP-62 NSCLC, -39.5% (active); with NCI-H460 lung it was -1.56% (active); in the test with NCI-H522 lung it was 39.9%. For the same molecule, the growth is 10.9% in the test on A549/ATCC NSCLC, -40.7% (active) in the test on 786-0 renal and 39.1% with COLO 205 colon.
For `COc1ccc(NC(=O)Cn2c(=O)sc3c(-c4ccc(Cl)cc4)cc(-c4ccc(Cl)cc4)nc32)cc1`, the growth in the test on NCI-H23 lung was 91%; in the test with NCI-H226 lung, 108%; in the test on NCI-H322M lung, 95.1%; in the test with HOP-62 NSCLC it was 97.8%; in the test on NCI-H460 lung it was 102%; in the test with NCI-H522 lung, 70%. The growth is 96.7% in the test with A549/ATCC NSCLC, 88.7% with 786-0 renal and 100% in the test on COLO 205 colon.
Consider `COc1cc(C2CC(c3ccc(Cl)cc3)=NN2C=O)ccc1Oc1ccnc2cc(Cl)ccc12` (centres undefined), for which the growth was 65.2% in the test with NCI-H23 lung; 51.4% with NCI-H226 lung; 88.2% in the test with NCI-H322M lung; 53.1% in the test with HOP-62 NSCLC; 65.2% in the test on NCI-H460 lung; 47.2% in the test on NCI-H522 lung. The growth in the test on A549/ATCC NSCLC was 59.1%; in the test on 786-0 renal, 78.6%; with COLO 205 colon, 94.5%.
`COc1ccc2nc3cc(Cl)ccc3c(NC(=O)CSc3ccc(Cl)cc3)c2c1`: the growth in the test on NCI-H23 lung was -90% (active); in the test with NCI-H226 lung, -44.4% (active); in the test on NCI-H322M lung, -90.1% (active); in the test with HOP-62 NSCLC, -99.5% (active); with NCI-H460 lung, -84.4% (active); in the test with NCI-H522 lung it was -96.5% (active). For the same molecule, the figures for the growth in the test on A549/ATCC NSCLC, with 786-0 renal and in the test on COLO 205 colon were -69.4% (active), -98.2% (active) and -20.1% (active), respectively.
Turning to `CN1C(=O)N(C)C2C1NN=c1s/c(=C\c3ccc(C(F)(F)F)cc3)c(=O)n12` (centres undefined), the growth in the test on NCI-H23 lung was 39.5%; with NCI-H226 lung, 43.2%; in the test on NCI-H322M lung, 32.4%; with HOP-62 NSCLC it was 31.9%; with NCI-H460 lung, 11.7%; in the test with NCI-H522 lung, 2.74% (active). Also, the growth in the test with A549/ATCC NSCLC was 31.9%; in the test with 786-0 renal, 25.5%; in the test with COLO 205 colon it was -0.525% (active).
As for `CCOC(=O)C1=C(C)NC(=S)NC1c1ccccc1` (centres undefined), the growth in the test on NCI-H23 lung was 108%; in the test on NCI-H226 lung it was 91.6%; in the test with NCI-H322M lung, 108%; in the test with HOP-62 NSCLC, 101%; with NCI-H460 lung, 104%; in the test on NCI-H522 lung, 91.6%. Moreover, the growth was 109% in the test with A549/ATCC NSCLC, 101% in the test on 786-0 renal and 120% in the test on COLO 205 colon.
On to `Cc1cc(-c2ccccc2)on1`, for which the growth was 106% with NCI-H23 lung; 99.4% in the test on NCI-H226 lung; 90.5% with NCI-H322M lung; 92.9% in the test with HOP-62 NSCLC; 112% in the test on NCI-H460 lung; 97.9% in the test with NCI-H522 lung. The growth in the test with A549/ATCC NSCLC is 104%; in the test on 786-0 renal, 95.2%; with COLO 205 colon, 109%.
Take `COc1cc(C2CC(c3ccc(C)cc3)=NN2C=O)ccc1Oc1nc2c(c(=O)n(C)c(=O)n2C)n1C` (centres undefined): the growth in the test on NCI-H23 lung was 85.3%; with NCI-H226 lung it was 84%; in the test with NCI-H322M lung, 60.8%; in the test with HOP-62 NSCLC it was 115%; in the test on NCI-H460 lung it was 98.6%; in the test with NCI-H522 lung, 98.3%. The growth in the test with A549/ATCC NSCLC is 52%; with 786-0 renal, 110%; in the test with COLO 205 colon, 110%.
